Structures are written as SMILES. Values joined by “and” are separate entries in the source; they are usually repeats but may differ in a detail not shown here. Identical values can stand only once. Records with an inconclusive call do not appear. A number with no mark means an inactive call. Active and inactive are the calls of the source. Unless noted, the call rests on the fitted dose curve.

Assay [1] addresses Bile acid receptor (Homo sapiens) (UniProt Q96RI1). Briefly: qHTS assay for small molecule agonists of farnesoid X receptor signaling (AID 588527).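 Further: 0% = vehicle basal and 100% = reference agonist.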 The note with it: HEK293T FXR-UAS-bla, beta-lactamase ratio, 16 h; activation: active compounds read high. An outline of the steps: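 Read-out: beta-lactamase reporter fluorescence with CCF4 substrate in GeneBLAzer FXR-UAS-bla HEK293T cells, after 16 h compound exposure at 37 C. Response scaled between DMSO basal (0%) and chenodeoxycholic acid at 100 uM (100%).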

Assay [2] deals with Peroxisome proliferator-activated receptor delta (Homo sapiens) (UniProt Q03181). The assay is described as follows: qHTS assay for small molecule agonists of peroxisome proliferator-activated receptor delta signaling (AID 588534).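 Further: 0% = DMSO basal wells and 100% = positive control agonist at 10 µM.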 The conditions noted are these: HEK293T PPARdelta-UAS-bla, beta-lactamase ratio, 18 h; series mostly up to 76.7 µM. An outline of the steps:
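Reporter cells were plated and held 5 hrs at 37 C before compounds were added. After 18 hrs at 37 C, CCF4 dye was loaded for 2 hrs at RT and fluorescence measured.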

The target in assay [3] is Thyroid hormone receptor beta (Homo sapiens) (UniProt P10828). The assay is described as follows: qHTS assay for small molecule agonists of thyroid hormone receptor beta signaling (AID 588545).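 Further: 0% = DMSO only and 100% = 10 nM T3.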 The conditions noted are these: TR-UAS-bla GripTite HEK 293, beta-lactamase ratio, agonist mode, 18 h; series mostly up to 76.7 µM. In outline: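 Beta-lactamase reporter activity under TR response element control is measured in HEK 293 cells after 18 hrs compound exposure. Signal is ratiometric CCF4 fluorescence, 460/530 nm.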
Sequence of Thyroid hormone receptor beta (Homo sapiens) (P10828 whole entry, looked up): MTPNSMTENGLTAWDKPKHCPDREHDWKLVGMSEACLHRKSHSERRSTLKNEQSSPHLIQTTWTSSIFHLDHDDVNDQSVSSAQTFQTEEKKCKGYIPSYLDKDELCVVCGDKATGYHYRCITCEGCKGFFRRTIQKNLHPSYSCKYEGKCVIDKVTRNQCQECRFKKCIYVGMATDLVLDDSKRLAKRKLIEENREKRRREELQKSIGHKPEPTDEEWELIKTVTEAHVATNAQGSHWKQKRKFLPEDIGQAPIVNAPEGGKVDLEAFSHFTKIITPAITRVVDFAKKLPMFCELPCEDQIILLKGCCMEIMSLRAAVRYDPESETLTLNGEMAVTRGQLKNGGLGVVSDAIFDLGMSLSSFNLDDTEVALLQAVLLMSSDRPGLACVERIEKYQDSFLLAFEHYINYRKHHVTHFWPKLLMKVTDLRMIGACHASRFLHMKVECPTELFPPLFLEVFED

A short description of assay [4]: qHTS assay for small molecule agonists of the antioxidant response element (ARE) signaling pathway (AID 651741; active means well fitted activation curve with a large enough effect in the signal ratio; the % refers to the signal ratio; further: potency means the concentration at half of the fitted maximal effect). The conditions noted are these: HepG2 ARE-bla reporter, beta-lactamase FRET ratio, 16 h; series mostly up to 96 µM. An outline of the steps: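 HepG2 ARE-bla cells plated at 2,000 cells/well and incubated 5 h at 37 C/5% CO2 received 23 nL compound in DMSO. After 16 h at 37 C, LiveBLAzer B/G FRET substrate was applied for 2 h at room temperature and fluorescence read.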

Assay [5] can be described thus: qHTS assay for environmental chemicals that activate the Aryl hydrocarbon Receptor (AhR) signaling pathway (AID 651777; active means well fitted curve in the direction sought with a large enough effect; an effect the other way counts as inactive or inconclusive; further: potency means the concentration at half of the fitted maximal effect; nearly all actives have a fitted effect of over 15% in size). The conditions noted are these: 1A2-DRE human hepatoma cells, luciferase, 24 h; activation: active compounds read high. An outline of the steps: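 1A2-DRE human hepatoma reporter line; 1,200 cells/well; cmpd or DMSO 24 h, 37 C/5% CO2; One-Glo 30 min RT; luciferase lum.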

For assay [6], the target named is Nuclear receptor ROR-gamma (Homo sapiens) (UniProt P51449). Briefly: qHTS assay for small molecule antagonists of the retinoid-related orphan receptor gamma (ROR-gamma) signaling pathway (AID 651802; active means well fitted curve in the direction sought with a large enough effect; an effect the other way counts as inactive or inconclusive;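 further: CHO cells with doxycycline-induced ROR-gamma expression; luciferase reporter luminescence driven by ROR response element; on the % scale 0 is the no-effect control and ±100 the full control effect; nearly all actives have a fitted effect of over 60% in size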). The note with it: ROR-gamma antagonist cell reporter assay; series mostly up to 92.2 µM. An outline of the steps:
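Antagonism is scored as a fall in luminescence from a RORE-luciferase reporter in CHO cells expressing ROR under a TET-inducible promoter, measured 16hr after doxycycline induction in the presence of compound.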

Sequence of Bile acid receptor (Homo sapiens) (Q96RI1 whole entry, looked up): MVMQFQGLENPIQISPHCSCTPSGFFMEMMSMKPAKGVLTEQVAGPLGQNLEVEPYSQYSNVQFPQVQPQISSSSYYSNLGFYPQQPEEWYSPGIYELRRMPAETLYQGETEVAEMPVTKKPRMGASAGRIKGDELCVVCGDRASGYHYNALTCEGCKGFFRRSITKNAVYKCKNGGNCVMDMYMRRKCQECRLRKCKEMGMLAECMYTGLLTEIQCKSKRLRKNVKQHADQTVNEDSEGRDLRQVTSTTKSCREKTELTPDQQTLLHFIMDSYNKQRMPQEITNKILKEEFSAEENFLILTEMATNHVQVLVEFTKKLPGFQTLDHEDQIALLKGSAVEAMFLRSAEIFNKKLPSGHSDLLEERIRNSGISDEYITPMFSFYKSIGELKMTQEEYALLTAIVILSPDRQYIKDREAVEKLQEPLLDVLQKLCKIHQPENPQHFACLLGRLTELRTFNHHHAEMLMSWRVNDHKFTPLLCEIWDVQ
Sequence of Peroxisome proliferator-activated receptor delta (Homo sapiens) (Q03181 whole entry, looked up): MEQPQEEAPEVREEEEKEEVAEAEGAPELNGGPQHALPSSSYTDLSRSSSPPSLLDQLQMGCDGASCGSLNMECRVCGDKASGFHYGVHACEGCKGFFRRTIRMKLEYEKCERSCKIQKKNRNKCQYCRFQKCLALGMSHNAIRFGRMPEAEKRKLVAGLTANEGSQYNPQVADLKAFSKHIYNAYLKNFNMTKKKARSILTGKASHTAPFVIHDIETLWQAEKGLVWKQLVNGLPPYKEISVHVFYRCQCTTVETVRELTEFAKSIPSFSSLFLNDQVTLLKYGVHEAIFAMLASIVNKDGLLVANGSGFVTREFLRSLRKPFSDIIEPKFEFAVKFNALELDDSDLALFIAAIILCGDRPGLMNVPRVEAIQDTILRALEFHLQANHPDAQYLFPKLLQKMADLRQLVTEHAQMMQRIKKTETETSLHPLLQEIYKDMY
Sequence of Nuclear receptor ROR-gamma (Homo sapiens) (P51449 whole entry, looked up): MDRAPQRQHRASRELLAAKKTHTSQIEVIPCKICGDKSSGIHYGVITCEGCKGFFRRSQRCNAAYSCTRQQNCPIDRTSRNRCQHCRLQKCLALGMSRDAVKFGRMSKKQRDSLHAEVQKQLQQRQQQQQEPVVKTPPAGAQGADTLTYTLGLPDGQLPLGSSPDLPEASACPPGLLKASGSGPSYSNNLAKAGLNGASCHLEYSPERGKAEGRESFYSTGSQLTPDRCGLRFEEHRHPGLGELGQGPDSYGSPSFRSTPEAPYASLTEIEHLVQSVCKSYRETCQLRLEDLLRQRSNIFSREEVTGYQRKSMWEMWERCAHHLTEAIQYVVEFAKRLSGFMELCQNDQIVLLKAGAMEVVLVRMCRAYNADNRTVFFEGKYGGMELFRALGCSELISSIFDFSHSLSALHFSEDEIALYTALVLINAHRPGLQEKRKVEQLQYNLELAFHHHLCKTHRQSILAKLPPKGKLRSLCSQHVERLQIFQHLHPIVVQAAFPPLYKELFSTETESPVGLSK

Turning to `CCCCCCCCCCCCc1ccccc1`, the activation in assay [1] was 3.31%. In assay [2], the result was inactive.

On to `CC(C)(c1cc(Br)c(O)c(Br)c1)c1cc(Br)c(O)c(Br)c1`, for which, in assay [1], the activation was 3.15% and 6.79% and 4.84%. The outcome in assay [2] was inactive.

On to `CCCCCCCCCCCCOCC1CO1` (stereo not given), for which the activation in assay [1] is -0.164%. Moreover, the result in assay [2] was inactive.

On to `CC1=C(/C=C/C(C)=C/C=C/C(C)=C/C=O)C(C)(C)CCC1`, for which the activation in assay [1] was 23.6%. In addition, the outcome in assay [2] was inactive.

On to `CCOCCOCCOC(C)=O`, for which the activation in assay [1] was -3.45%. Moreover, in assay [2], the outcome was inactive.

With `CCC(=O)/C=C/C1C(C)=CCCC1(C)C` (stereo not given), the activation in assay [1] is -0.845%. In addition, the result in assay [2] was inactive.

For the molecule `Cc1cc(C)cc(N)c1`, the activation in assay [1] was -1.69%. For the same molecule, the result in assay [2] was inactive.

On to `BrC/C=C/CBr`, for which the activation in assay [1] was 1.2%. The outcome in assay [2] was inactive.

`CCc1ccc(C(c2ccc(CC)cc2)C(Cl)Cl)cc1`: in assay [1], the activation was 3.04%. For the same molecule, the result in assay [2] was inactive.

`COc1cc(Cl)c(OC)cc1N`: the activation in assay [1] is -0.889%. In addition, in assay [2], the result was inactive.

With `NCCCCCCCCCCC(=O)O`, in assay [1], the activation was 1.65%. The outcome in assay [2] was inactive.

For `CCCCC(CC)COS(=O)(=O)O` (stereo not given), the activation in assay [1] was 1.45%. Further, in assay [2], the result was inactive.

For the molecule `CC(C)(C)c1n[nH]c(=O)n(N)c1=O`, the activation in assay [1] is 2.05%. Also, the result in assay [2] was inactive.

With `CCCCOCCOCCOC(=O)CCCCC(=O)OCCOCCOCCCC`, in assay [1], the activation was 3.42%. The result in assay [2] was inactive.

Turning to `CO/N=C1\C[C@]2(C[C@@H]3C[C@@H](C/C=C(\C)C[C@@H](C)/C=C/C=C4\CO[C@@H]5[C@H](O)C(C)=C[C@@H](C(=O)O3)[C@]45O)O2)O[C@H](/C(C)=C/C(C)C)[C@H]1C`, the activation in assay [1] is 6.07%. The result in assay [2] was inactive.

In the case of `CCCCCCCCCC(=O)OC`, in assay [1], the activation is -0.517%. Further, the outcome in assay [2] was inactive.

For `NCCCCCCCCCCCC(=O)O`, the activation in assay [1] is 0.942%. Further, the result in assay [2] was inactive.

With `C[Si](Cl)(Cl)[Si](C)(Cl)Cl`, the activation in assay [1] is 5.31%. Further, in assay [2], the outcome was inactive.

As for `Cc1ccc(C)c(O)c1`, the activation in assay [1] was 2.07%. Also, in assay [2], the result was inactive.

In the case of `C=Cc1ccccc1Cl`, the activation in assay [1] was 0.519%. The result in assay [2] was inactive.

In the case of `CCCCCCCCCCCCCCCO`, in assay [1], the activation was -2.39%. Further, in assay [2], the outcome was inactive.

In the case of `CCOC(=O)[C@H](C)Oc1ccc(Oc2nc3ccc(Cl)cc3o2)cc1`, the activation in assay [1] is -2.5%. Also, the Potency entry in assay [3] was “inactive”.

In the case of `c1ccc2c(c1)ccc1c3ccccc3ccc21`, the activation in assay [1] is -1.28%. The outcome in assay [2] was inactive. For the same molecule, the Potency in assay [4] was 4.33 µM (active); in assay [5], 11.2 µM (active).

As to `NC(N)=S`, in assay [1], the activation was -0.31%. Moreover, the Potency result in assay [6] was “inactive”.
